According to ChEMBL document CHEMBL1961873, “Compounds: GSK PKIS; Assays: Nanosyn kinase panel” (2012):

What was measured:
[1] = biological target: T1, Inhibitor of nuclear factor kappa-B kinase subunit epsilon (Homo sapiens) (UniProt Q14164); details: at 1 µM;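 also: reported values are averaged percent inhibition figures against human IKKε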
T1 sequence (whole entry): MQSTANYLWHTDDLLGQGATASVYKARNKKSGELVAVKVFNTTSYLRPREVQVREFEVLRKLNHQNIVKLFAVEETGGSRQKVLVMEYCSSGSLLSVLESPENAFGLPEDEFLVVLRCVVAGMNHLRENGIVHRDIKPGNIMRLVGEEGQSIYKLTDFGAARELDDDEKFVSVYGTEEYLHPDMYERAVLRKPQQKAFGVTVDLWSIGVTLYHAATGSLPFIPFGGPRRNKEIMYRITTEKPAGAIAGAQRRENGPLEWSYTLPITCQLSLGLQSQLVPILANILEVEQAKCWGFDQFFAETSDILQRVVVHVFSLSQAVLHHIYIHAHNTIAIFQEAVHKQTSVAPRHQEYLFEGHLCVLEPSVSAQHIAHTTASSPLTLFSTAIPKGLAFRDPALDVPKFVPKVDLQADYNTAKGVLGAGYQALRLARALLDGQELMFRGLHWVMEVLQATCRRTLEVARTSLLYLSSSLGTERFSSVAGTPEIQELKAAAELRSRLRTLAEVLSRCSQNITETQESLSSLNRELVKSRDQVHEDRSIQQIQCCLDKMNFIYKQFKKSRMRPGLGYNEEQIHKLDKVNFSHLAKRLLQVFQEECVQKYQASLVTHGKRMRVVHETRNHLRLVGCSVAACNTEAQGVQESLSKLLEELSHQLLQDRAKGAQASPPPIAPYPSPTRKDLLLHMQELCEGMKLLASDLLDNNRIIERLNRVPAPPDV

[2] = biological target: T2, Serine/threonine-protein kinase Nek1 (Homo sapiens) (UniProt Q96PY6); details: at 0.1 µM
T2 sequence (whole entry): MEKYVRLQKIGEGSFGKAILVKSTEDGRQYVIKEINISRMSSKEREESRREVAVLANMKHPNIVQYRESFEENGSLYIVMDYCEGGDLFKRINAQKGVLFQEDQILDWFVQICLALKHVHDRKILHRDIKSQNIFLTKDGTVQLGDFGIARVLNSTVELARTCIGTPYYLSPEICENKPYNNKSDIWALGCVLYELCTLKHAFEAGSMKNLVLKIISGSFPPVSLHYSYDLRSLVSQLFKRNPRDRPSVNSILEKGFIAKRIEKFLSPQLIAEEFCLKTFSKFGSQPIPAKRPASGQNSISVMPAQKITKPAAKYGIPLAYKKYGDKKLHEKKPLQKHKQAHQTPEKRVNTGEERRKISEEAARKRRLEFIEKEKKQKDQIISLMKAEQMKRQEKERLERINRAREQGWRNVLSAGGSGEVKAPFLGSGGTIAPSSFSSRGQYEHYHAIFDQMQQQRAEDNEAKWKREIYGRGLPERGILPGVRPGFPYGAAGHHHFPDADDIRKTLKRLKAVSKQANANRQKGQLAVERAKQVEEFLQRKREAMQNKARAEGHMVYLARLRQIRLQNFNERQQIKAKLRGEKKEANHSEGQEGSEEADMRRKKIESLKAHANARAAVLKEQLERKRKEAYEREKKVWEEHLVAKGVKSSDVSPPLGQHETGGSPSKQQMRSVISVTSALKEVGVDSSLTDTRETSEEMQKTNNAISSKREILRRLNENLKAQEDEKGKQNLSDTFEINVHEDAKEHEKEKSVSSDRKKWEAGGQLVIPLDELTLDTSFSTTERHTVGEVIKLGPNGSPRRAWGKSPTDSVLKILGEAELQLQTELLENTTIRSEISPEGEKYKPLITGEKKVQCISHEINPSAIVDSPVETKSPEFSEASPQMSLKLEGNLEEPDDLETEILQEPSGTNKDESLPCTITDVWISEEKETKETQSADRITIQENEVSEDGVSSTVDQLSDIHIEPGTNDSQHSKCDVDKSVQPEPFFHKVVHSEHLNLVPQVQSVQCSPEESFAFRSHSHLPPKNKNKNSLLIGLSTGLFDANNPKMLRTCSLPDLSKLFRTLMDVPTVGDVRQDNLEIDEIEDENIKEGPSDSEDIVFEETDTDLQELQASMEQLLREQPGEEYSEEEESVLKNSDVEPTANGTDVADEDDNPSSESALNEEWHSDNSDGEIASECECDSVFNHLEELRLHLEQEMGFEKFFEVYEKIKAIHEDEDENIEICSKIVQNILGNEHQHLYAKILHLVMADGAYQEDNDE

[3] = biological target: T2, Serine/threonine-protein kinase Nek1 (Homo sapiens); details: at 1 µM
[4] = biological target: T3, Serine/threonine-protein kinase Nek2 (Homo sapiens) (UniProt P51955); details: at 0.1 µM
T3 sequence (whole entry): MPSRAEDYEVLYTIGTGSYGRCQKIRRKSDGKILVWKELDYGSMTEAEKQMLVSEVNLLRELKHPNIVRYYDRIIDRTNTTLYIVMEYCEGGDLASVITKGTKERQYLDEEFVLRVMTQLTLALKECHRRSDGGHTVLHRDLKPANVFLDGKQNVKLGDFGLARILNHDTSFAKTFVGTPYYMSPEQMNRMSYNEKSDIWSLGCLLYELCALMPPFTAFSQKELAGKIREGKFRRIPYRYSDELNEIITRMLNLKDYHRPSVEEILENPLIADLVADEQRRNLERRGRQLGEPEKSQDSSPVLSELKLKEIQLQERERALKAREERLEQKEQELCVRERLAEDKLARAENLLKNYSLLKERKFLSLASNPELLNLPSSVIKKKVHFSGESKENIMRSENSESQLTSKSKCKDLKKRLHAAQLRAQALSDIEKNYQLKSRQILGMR

[5] = biological target: T3, Serine/threonine-protein kinase Nek2 (Homo sapiens); details: at 1 µM
[6] = biological target: Serine/threonine-protein kinase Nek6 (Homo sapiens) (UniProt Q9HC98); details: at 0.1 µM
[7] = biological target: Serine/threonine-protein kinase Nek6 (Homo sapiens) (UniProt Q9HC98); details: at 1 µM
[8] = biological target: Serine/threonine-protein kinase Nek7 (Homo sapiens) (UniProt Q8TDX7); details: at 0.1 µM
[9] = biological target: Serine/threonine-protein kinase Nek7 (Homo sapiens) (UniProt Q8TDX7); details: at 1 µM
[10] = biological target: T4, Serine/threonine-protein kinase Nek9 (Homo sapiens) (UniProt Q8TD19); details: at 0.1 µM
T4 sequence (whole entry): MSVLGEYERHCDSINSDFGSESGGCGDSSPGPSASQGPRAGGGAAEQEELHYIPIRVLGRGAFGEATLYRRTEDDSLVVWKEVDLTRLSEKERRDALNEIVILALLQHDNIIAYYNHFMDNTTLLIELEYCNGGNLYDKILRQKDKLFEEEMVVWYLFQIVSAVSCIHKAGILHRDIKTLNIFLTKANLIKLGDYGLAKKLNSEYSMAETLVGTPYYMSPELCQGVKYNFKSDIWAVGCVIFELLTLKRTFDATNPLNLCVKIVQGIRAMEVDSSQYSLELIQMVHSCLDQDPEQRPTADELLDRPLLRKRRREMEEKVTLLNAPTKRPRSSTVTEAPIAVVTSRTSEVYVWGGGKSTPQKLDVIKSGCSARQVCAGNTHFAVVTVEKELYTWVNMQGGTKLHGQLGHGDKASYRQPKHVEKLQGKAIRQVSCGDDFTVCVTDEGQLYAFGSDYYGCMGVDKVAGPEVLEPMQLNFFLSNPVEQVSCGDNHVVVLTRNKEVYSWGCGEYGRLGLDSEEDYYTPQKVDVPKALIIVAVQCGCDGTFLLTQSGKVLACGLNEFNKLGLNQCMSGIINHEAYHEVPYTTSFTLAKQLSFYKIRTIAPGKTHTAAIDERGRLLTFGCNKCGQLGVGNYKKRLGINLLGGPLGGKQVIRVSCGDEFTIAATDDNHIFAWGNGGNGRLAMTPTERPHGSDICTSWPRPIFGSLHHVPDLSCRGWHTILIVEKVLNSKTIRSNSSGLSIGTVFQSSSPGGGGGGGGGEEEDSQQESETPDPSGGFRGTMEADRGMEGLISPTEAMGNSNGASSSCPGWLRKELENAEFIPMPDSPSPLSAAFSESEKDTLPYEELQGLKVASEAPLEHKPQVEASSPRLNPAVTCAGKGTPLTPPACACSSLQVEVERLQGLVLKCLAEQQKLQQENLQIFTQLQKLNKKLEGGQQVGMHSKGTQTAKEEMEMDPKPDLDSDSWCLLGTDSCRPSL

[11] = biological target: T4, Serine/threonine-protein kinase Nek9 (Homo sapiens); details: at 1 µM
[12] = biological target: Serine/threonine-protein kinase PLK1 (Homo sapiens) (UniProt P53350); details: at 0.1 µM
[13] = biological target: Serine/threonine-protein kinase PLK1 (Homo sapiens) (UniProt P53350); details: at 1 µM
[14] = biological target: T5, Dual specificity protein kinase TTK (Homo sapiens) (UniProt P33981); details: at 0.1 µM
T5 sequence (whole entry): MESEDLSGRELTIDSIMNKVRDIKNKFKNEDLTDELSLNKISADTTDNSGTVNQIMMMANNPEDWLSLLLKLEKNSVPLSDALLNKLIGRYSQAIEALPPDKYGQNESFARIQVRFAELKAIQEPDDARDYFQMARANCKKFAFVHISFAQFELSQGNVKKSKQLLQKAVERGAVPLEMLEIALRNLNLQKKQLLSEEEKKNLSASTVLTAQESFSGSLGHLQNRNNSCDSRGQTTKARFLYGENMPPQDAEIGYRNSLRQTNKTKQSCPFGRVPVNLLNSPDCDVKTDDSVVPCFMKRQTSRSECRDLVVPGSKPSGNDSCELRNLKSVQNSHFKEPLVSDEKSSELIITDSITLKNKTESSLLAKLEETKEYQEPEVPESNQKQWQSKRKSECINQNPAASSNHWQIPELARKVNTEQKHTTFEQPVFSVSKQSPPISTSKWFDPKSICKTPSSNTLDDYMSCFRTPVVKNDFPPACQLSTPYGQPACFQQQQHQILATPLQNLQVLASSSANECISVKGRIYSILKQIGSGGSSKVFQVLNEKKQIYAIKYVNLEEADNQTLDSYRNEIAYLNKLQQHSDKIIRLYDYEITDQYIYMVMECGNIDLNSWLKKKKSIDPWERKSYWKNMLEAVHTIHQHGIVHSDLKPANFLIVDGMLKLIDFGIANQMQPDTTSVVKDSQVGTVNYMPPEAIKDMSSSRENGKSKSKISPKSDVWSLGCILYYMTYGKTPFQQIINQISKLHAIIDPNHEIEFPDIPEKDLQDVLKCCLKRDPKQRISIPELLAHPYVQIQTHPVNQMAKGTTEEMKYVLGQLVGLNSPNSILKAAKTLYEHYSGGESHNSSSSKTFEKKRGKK

[15] = tested on: T6, Receptor-type tyrosine-protein kinase FLT3 (Homo sapiens), P36888 [D835Y]; details: at 1 µM
T6 sequence (whole entry): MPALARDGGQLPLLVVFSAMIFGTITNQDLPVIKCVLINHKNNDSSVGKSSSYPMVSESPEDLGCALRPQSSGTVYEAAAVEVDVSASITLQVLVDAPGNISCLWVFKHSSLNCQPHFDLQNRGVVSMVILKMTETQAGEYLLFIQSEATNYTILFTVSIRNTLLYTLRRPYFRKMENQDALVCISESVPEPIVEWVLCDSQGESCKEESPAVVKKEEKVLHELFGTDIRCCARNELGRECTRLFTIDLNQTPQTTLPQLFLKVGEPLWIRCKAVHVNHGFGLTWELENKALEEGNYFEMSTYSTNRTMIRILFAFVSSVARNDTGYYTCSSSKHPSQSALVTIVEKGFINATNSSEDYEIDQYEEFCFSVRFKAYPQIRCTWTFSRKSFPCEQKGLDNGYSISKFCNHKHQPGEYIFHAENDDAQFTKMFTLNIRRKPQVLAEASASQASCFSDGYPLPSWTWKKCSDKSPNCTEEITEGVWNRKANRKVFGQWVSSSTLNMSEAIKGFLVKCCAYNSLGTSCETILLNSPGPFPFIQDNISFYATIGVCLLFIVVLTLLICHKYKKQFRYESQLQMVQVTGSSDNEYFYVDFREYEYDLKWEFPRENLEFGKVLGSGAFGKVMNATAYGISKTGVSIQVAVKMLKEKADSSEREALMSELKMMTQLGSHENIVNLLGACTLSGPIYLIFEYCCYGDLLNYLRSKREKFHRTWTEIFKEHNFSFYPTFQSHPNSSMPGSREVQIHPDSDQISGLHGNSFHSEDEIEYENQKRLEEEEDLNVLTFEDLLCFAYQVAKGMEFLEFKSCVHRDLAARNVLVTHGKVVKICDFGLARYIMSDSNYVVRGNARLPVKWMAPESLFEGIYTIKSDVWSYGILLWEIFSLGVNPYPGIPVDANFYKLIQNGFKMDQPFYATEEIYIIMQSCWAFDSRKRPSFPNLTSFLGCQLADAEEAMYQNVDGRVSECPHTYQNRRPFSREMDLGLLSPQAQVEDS

[16] = biological target: Vascular endothelial growth factor receptor 3 (Homo sapiens) (UniProt P35916); details: at 0.1 µM
[17] = biological target: Vascular endothelial growth factor receptor 3 (Homo sapiens) (UniProt P35916); details: at 1 µM
[18] = biological target: Macrophage colony-stimulating factor 1 receptor (Homo sapiens) (UniProt P07333); details: at 0.1 µM
[19] = biological target: Macrophage colony-stimulating factor 1 receptor (Homo sapiens) (UniProt P07333); details: at 1 µM
[20] = biological target: Tyrosine-protein kinase Fyn (Homo sapiens) (UniProt P06241); details: at 0.1 µM
Tyrosine-protein kinase Fyn (Homo sapiens), sequence (P06241 2-537 limits assumed): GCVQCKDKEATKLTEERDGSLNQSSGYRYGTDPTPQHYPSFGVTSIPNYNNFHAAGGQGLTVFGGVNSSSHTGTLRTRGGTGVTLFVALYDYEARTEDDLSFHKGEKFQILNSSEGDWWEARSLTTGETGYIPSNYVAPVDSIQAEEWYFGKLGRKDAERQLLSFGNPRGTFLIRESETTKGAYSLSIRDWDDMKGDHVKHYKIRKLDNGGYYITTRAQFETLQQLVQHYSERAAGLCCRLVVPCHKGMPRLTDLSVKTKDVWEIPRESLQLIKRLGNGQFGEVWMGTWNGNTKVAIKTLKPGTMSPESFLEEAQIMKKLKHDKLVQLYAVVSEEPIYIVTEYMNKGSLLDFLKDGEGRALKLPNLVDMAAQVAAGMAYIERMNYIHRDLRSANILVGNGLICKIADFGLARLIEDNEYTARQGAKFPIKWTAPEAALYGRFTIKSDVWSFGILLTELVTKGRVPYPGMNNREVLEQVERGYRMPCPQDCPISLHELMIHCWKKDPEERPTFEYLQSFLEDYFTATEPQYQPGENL

Serine/threonine-protein kinase Nek6 (Homo sapiens), sequence (Q9HC98 whole entry): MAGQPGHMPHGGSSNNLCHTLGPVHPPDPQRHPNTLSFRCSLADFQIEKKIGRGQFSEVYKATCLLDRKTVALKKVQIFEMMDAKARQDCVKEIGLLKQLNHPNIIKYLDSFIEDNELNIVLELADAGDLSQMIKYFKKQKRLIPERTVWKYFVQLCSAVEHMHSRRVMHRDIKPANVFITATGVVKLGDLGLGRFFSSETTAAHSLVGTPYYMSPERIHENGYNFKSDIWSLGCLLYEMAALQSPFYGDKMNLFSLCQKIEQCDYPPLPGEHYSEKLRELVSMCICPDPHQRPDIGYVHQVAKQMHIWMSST
Vascular endothelial growth factor receptor 3 (Homo sapiens), sequence (P35916 whole entry): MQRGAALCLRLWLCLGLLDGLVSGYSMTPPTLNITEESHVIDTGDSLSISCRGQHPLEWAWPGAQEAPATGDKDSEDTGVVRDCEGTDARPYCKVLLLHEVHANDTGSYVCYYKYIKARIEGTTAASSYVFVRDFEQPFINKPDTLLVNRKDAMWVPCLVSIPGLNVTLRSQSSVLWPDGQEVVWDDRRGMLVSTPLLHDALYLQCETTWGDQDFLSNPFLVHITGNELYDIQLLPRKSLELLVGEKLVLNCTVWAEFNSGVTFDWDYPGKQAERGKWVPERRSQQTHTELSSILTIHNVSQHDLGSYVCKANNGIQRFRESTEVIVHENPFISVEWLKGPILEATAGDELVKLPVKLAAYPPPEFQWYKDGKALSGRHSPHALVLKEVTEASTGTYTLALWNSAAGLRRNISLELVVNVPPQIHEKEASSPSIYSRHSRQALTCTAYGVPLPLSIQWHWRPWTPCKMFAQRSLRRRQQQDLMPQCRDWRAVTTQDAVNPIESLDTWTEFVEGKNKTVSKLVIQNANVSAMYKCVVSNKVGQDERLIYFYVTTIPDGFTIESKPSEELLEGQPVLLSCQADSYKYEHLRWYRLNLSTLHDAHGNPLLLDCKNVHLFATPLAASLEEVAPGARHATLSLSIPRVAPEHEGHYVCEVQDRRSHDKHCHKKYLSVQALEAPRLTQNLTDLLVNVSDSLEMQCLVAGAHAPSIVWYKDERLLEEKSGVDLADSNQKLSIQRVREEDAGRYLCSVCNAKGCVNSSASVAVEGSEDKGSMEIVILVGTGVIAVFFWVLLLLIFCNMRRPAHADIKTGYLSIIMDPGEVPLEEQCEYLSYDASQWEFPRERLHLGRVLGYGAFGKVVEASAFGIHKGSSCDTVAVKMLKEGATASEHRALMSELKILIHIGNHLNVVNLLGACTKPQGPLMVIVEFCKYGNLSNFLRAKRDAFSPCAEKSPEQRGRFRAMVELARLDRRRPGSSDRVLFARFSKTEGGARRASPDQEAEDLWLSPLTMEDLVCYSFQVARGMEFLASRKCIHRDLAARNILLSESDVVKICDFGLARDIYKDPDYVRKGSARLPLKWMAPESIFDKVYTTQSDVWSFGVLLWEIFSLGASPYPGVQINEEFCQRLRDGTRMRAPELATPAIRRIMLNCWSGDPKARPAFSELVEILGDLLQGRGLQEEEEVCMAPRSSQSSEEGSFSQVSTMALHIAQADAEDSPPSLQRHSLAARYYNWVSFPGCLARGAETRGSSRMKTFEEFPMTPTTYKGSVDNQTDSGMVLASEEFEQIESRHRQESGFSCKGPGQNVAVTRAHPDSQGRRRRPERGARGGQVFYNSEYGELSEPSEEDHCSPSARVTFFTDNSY
Serine/threonine-protein kinase PLK1 (Homo sapiens), sequence (P53350 whole entry): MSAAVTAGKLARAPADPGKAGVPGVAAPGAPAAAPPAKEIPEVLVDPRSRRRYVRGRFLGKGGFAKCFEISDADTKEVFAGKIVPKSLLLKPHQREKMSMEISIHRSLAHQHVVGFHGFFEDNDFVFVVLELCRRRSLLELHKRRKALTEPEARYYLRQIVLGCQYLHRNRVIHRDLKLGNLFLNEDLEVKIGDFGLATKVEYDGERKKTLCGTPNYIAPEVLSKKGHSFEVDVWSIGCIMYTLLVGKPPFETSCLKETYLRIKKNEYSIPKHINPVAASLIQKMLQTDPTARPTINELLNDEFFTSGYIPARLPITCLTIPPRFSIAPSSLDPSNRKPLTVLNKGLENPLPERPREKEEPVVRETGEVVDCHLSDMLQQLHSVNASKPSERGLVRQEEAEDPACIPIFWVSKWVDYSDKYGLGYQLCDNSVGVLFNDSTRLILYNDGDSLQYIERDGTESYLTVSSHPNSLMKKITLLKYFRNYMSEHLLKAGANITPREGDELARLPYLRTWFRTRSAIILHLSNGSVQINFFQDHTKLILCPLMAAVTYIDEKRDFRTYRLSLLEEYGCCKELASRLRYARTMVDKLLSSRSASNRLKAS
Macrophage colony-stimulating factor 1 receptor (Homo sapiens), sequence (P07333 whole entry): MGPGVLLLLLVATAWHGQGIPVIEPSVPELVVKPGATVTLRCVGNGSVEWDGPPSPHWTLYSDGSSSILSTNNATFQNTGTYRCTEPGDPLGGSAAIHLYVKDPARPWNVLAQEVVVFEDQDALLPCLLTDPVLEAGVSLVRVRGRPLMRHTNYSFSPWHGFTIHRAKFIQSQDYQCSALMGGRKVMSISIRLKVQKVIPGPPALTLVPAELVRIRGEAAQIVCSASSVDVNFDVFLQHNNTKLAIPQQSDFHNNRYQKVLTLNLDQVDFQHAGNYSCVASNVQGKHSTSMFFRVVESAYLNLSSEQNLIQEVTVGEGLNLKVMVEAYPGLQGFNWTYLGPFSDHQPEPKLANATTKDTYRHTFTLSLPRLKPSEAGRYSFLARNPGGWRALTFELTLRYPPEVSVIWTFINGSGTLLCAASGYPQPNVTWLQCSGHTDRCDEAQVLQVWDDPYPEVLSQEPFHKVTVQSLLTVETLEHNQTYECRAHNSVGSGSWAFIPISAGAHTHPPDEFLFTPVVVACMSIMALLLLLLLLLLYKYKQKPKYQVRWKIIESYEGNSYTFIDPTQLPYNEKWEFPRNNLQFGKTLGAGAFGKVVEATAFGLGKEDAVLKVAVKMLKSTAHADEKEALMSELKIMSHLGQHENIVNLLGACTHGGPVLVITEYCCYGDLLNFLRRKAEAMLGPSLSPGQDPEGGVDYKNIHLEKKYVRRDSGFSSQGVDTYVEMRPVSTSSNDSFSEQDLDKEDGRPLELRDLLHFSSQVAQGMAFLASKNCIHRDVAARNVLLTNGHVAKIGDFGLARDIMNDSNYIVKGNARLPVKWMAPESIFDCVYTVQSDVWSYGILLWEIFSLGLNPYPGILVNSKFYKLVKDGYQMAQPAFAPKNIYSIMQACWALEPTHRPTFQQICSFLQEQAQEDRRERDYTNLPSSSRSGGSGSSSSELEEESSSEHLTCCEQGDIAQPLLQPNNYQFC
Serine/threonine-protein kinase Nek7 (Homo sapiens), sequence (Q8TDX7 whole entry, looked up): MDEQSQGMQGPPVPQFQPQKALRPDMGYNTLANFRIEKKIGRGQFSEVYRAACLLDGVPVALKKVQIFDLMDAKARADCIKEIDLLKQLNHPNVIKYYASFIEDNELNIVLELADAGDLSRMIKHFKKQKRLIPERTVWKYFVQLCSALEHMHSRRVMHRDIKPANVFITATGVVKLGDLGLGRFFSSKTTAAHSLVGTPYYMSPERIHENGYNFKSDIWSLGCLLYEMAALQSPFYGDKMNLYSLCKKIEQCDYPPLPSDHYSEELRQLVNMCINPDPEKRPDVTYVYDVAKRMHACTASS

Row | SMILES | inhibition [1] [%] | inhibition [2] [%] | inhibition [3] [%] | inhibition [4] [%] | inhibition [5] [%] | inhibition [6] [%] | inhibition [7] [%] | inhibition [8] [%] | inhibition [9] [%] | inhibition [10] [%] | inhibition [11] [%] | inhibition [12] [%] | inhibition [13] [%] | inhibition [14] [%] | inhibition [15] [%] | inhibition [16] [%] | inhibition [17] [%] | inhibition [18] [%] | inhibition [19] [%] | inhibition [20] [%]
1 | CN(C)CCNC(=O)Nc1ccc(N(C)c2ccnc(Nc3ccc(CS(C)(=O)=O)cc3)n2)cc1 | 6.21 | 0.66 | 2.81 | 5.18 | -2.7 | 3.4 | 3.93 | 3.07 | 2.78 | 0.16 | 4.76 | 3.28 | 3.61 | 6.19 | 5.12 | 2.39 | 4.9 | 14.8 | 67.3 | 1.66
2 | NS(=O)(=O)c1cccc(N/C=C2\C(=O)Nc3ccccc32)c1 | 14.5 | 2.63 | 4.56 | 5.64 | 4.55 | 1.86 | 1.95 | 6.51 | 4.33 | 5.97 | 4.34 | 3.78 | 4.79 | 9.01 | 25.9 | 1.98 | 14.8 | 5.41 | 25.1 | 2.53
